# Measured values from publication PMC12864922, “TDP-43 directly inhibits mRNA accumulation in neurites through modulation of mRNA stability”.
# Over roughly 9,900 sequences, “r (bound/input frequency ratio)” has its median near 0.7; the highest 2% begin near 6.5. This is one part of a sample in which the highest values are shown more often than they occur.
# B1: ENSMUSG00000061578.1467|Ksr2 (ssRNA)
# RNA: GGGAGUUCUACAGUCCGACGAUCGCUUCGAUAUCCGCAUGCUAUGAAUGGAUGAAUGGAUGGGUGAAUGGAUGGAUAGGUAUGUGAAUAAAUGGAUGGAUGGAUGGAUUGAUUUGUGAAUGAAUGGAUGAAUGGAUGGGUAGGUGGGUGGAUGCAUAGGCAAGUAGAUGAAUGAAUAUGUGGGUAGAAGGGUGAGUGGGUGGAUGAAUGGAUGGAUAGGUUGGUAGGUUAAUGUAUUCGUGGAUGGGUGAAUGGAUGGAUGGAUAGAUAGAUGGGAAGGUGGAUGGACAGAUGGAUGGAUGGACUCUUGCGGUCGCACUAGUGUGGAAUUCUCGGGUGUCAAGG
# B2: ENSMUSG00000061578.1472|Ksr2 (ssRNA)
# RNA: GGGAGUUCUACAGUCCGACGAUCGCUUCGAUAUCCGCAUGCUAGAUAGGUAUGUGAAUAAAUGGAUGGAUGGAUGGAUUGAUUUGUGAAUGAAUGGAUGAAUGGAUGGGUAGGUGGGUGGAUGCAUAGGCAAGUAGAUGAAUGAAUAUGUGGGUAGAAGGGUGAGUGGGUGGAUGAAUGGAUGGAUAGGUUGGUAGGUUAAUGUAUUCGUGGAUGGGUGAAUGGAUGGAUGGAUAGAUAGAUGGGAAGGUGGAUGGACAGAUGGAUGGAUGGAUAGAUAGAUGGACAGGUGGUUGGUGGAUAACUCUUGCGGUCGCACUAGUGUGGAAUUCUCGGGUGUCAAGG
# B3: ENSMUSG00000061578.1471|Ksr2 (ssRNA)
# RNA: GGGAGUUCUACAGUCCGACGAUCGCUUCGAUAUCCGCAUGCUAUGGAUGGAUAGGUAUGUGAAUAAAUGGAUGGAUGGAUGGAUUGAUUUGUGAAUGAAUGGAUGAAUGGAUGGGUAGGUGGGUGGAUGCAUAGGCAAGUAGAUGAAUGAAUAUGUGGGUAGAAGGGUGAGUGGGUGGAUGAAUGGAUGGAUAGGUUGGUAGGUUAAUGUAUUCGUGGAUGGGUGAAUGGAUGGAUGGAUAGAUAGAUGGGAAGGUGGAUGGACAGAUGGAUGGAUGGAUAGAUAGAUGGACAGGUGGUUGGUCUCUUGCGGUCGCACUAGUGUGGAAUUCUCGGGUGUCAAGG
# B4: ENSMUSG00000061578.1460|Ksr2 (ssRNA)
# RNA: GGGAGUUCUACAGUCCGACGAUCGCUUCGAUAUCCGCAUGCUAGAUGGAUGAAUGGAUGGGUAGGUGGGUAGAUAGGUAUAUGAAUGAAUGGAUGAAUGGAUGGGUGAAUGGAUGGAUAGGUAUGUGAAUAAAUGGAUGGAUGGAUGGAUUGAUUUGUGAAUGAAUGGAUGAAUGGAUGGGUAGGUGGGUGGAUGCAUAGGCAAGUAGAUGAAUGAAUAUGUGGGUAGAAGGGUGAGUGGGUGGAUGAAUGGAUGGAUAGGUUGGUAGGUUAAUGUAUUCGUGGAUGGGUGAAUGGAUGGAUGCUCUUGCGGUCGCACUAGUGUGGAAUUCUCGGGUGUCAAGG
# B5: ENSMUSG00000061578.1473|Ksr2 (ssRNA)
# RNA: GGGAGUUCUACAGUCCGACGAUCGCUUCGAUAUCCGCAUGCUAUAUGUGAAUAAAUGGAUGGAUGGAUGGAUUGAUUUGUGAAUGAAUGGAUGAAUGGAUGGGUAGGUGGGUGGAUGCAUAGGCAAGUAGAUGAAUGAAUAUGUGGGUAGAAGGGUGAGUGGGUGGAUGAAUGGAUGGAUAGGUUGGUAGGUUAAUGUAUUCGUGGAUGGGUGAAUGGAUGGAUGGAUAGAUAGAUGGGAAGGUGGAUGGACAGAUGGAUGGAUGGAUAGAUAGAUGGACAGGUGGUUGGUGGAUAAAUGAGUCUCUUGCGGUCGCACUAGUGUGGAAUUCUCGGGUGUCAAGG
# B6: ENSMUSG00000061578.1458|Ksr2 (ssRNA)
# RNA: GGGAGUUCUACAGUCCGACGAUCGCUUCGAUAUCCGCAUGCUAGAAUGAAUGGAUGAUGGAUGAAUGGAUGGGUAGGUGGGUAGAUAGGUAUAUGAAUGAAUGGAUGAAUGGAUGGGUGAAUGGAUGGAUAGGUAUGUGAAUAAAUGGAUGGAUGGAUGGAUUGAUUUGUGAAUGAAUGGAUGAAUGGAUGGGUAGGUGGGUGGAUGCAUAGGCAAGUAGAUGAAUGAAUAUGUGGGUAGAAGGGUGAGUGGGUGGAUGAAUGGAUGGAUAGGUUGGUAGGUUAAUGUAUUCGUGGAUGGGUGCUCUUGCGGUCGCACUAGUGUGGAAUUCUCGGGUGUCAAGG
# B7: ENSMUSG00000061578.1470|Ksr2 (ssRNA)
# RNA: GGGAGUUCUACAGUCCGACGAUCGCUUCGAUAUCCGCAUGCUAGGUGAAUGGAUGGAUAGGUAUGUGAAUAAAUGGAUGGAUGGAUGGAUUGAUUUGUGAAUGAAUGGAUGAAUGGAUGGGUAGGUGGGUGGAUGCAUAGGCAAGUAGAUGAAUGAAUAUGUGGGUAGAAGGGUGAGUGGGUGGAUGAAUGGAUGGAUAGGUUGGUAGGUUAAUGUAUUCGUGGAUGGGUGAAUGGAUGGAUGGAUAGAUAGAUGGGAAGGUGGAUGGACAGAUGGAUGGAUGGAUAGAUAGAUGGACAGGUGCUCUUGCGGUCGCACUAGUGUGGAAUUCUCGGGUGUCAAGG
# B8: ENSMUSG00000061578.1462|Ksr2 (ssRNA)
# RNA: GGGAGUUCUACAGUCCGACGAUCGCUUCGAUAUCCGCAUGCUAGAUGGGUAGGUGGGUAGAUAGGUAUAUGAAUGAAUGGAUGAAUGGAUGGGUGAAUGGAUGGAUAGGUAUGUGAAUAAAUGGAUGGAUGGAUGGAUUGAUUUGUGAAUGAAUGGAUGAAUGGAUGGGUAGGUGGGUGGAUGCAUAGGCAAGUAGAUGAAUGAAUAUGUGGGUAGAAGGGUGAGUGGGUGGAUGAAUGGAUGGAUAGGUUGGUAGGUUAAUGUAUUCGUGGAUGGGUGAAUGGAUGGAUGGAUAGAUAGAUGCUCUUGCGGUCGCACUAGUGUGGAAUUCUCGGGUGUCAAGG
# B9: ENSMUSG00000061578.1466|Ksr2 (ssRNA)
# RNA: GGGAGUUCUACAGUCCGACGAUCGCUUCGAUAUCCGCAUGCUAUAUGAAUGAAUGGAUGAAUGGAUGGGUGAAUGGAUGGAUAGGUAUGUGAAUAAAUGGAUGGAUGGAUGGAUUGAUUUGUGAAUGAAUGGAUGAAUGGAUGGGUAGGUGGGUGGAUGCAUAGGCAAGUAGAUGAAUGAAUAUGUGGGUAGAAGGGUGAGUGGGUGGAUGAAUGGAUGGAUAGGUUGGUAGGUUAAUGUAUUCGUGGAUGGGUGAAUGGAUGGAUGGAUAGAUAGAUGGGAAGGUGGAUGGACAGAUGGAUGCUCUUGCGGUCGCACUAGUGUGGAAUUCUCGGGUGUCAAGG
# B10: ENSMUSG00000061578.1477|Ksr2 (ssRNA)
# RNA: GGGAGUUCUACAGUCCGACGAUCGCUUCGAUAUCCGCAUGCUAUGGAUUGAUUUGUGAAUGAAUGGAUGAAUGGAUGGGUAGGUGGGUGGAUGCAUAGGCAAGUAGAUGAAUGAAUAUGUGGGUAGAAGGGUGAGUGGGUGGAUGAAUGGAUGGAUAGGUUGGUAGGUUAAUGUAUUCGUGGAUGGGUGAAUGGAUGGAUGGAUAGAUAGAUGGGAAGGUGGAUGGACAGAUGGAUGGAUGGAUAGAUAGAUGGACAGGUGGUUGGUGGAUAAAUGAGUGAAUGAUUAUGUUGAUAGAUAUGUCUCUUGCGGUCGCACUAGUGUGGAAUUCUCGGGUGUCAAGG
# B11: ENSMUSG00000061578.1475|Ksr2 (ssRNA)
# RNA: GGGAGUUCUACAGUCCGACGAUCGCUUCGAUAUCCGCAUGCUAUGGAUGGAUGGAUGGAUUGAUUUGUGAAUGAAUGGAUGAAUGGAUGGGUAGGUGGGUGGAUGCAUAGGCAAGUAGAUGAAUGAAUAUGUGGGUAGAAGGGUGAGUGGGUGGAUGAAUGGAUGGAUAGGUUGGUAGGUUAAUGUAUUCGUGGAUGGGUGAAUGGAUGGAUGGAUAGAUAGAUGGGAAGGUGGAUGGACAGAUGGAUGGAUGGAUAGAUAGAUGGACAGGUGGUUGGUGGAUAAAUGAGUGAAUGAUUAUGUCUCUUGCGGUCGCACUAGUGUGGAAUUCUCGGGUGUCAAGG
# B12: ENSMUSG00000061578.1468|Ksr2 (ssRNA)
# RNA: GGGAGUUCUACAGUCCGACGAUCGCUUCGAUAUCCGCAUGCUAGAUGAAUGGAUGGGUGAAUGGAUGGAUAGGUAUGUGAAUAAAUGGAUGGAUGGAUGGAUUGAUUUGUGAAUGAAUGGAUGAAUGGAUGGGUAGGUGGGUGGAUGCAUAGGCAAGUAGAUGAAUGAAUAUGUGGGUAGAAGGGUGAGUGGGUGGAUGAAUGGAUGGAUAGGUUGGUAGGUUAAUGUAUUCGUGGAUGGGUGAAUGGAUGGAUGGAUAGAUAGAUGGGAAGGUGGAUGGACAGAUGGAUGGAUGGAUAGAUACUCUUGCGGUCGCACUAGUGUGGAAUUCUCGGGUGUCAAGG
# B13: ENSMUSG00000031028.156|Tub (ssRNA)
# RNA: GGGAGUUCUACAGUCCGACGAUCGCUUCGAUAUCCGCAUGCUAAGCUCCCAUUAUUGCCAGCAUGCCAUGAUCAGUGAGGGCUGUGUGCCAUGCUUAGGGGGAUGGCGCAGGGUGAGGGGAGCAGAGGAUAUUUUAGGGCCACAAGAGCUCAGAGGUAGCGGACCUCUGUGUGGUUCACCAACAGCAAUGCUGAUCCCUGAGUAUAGGGCACAUGUCUCUUGGUUACCUCACUGGUUAAUGGCAGAGUUGAGAACCUCAAAUUCUUUUGUUCCUACUGUUGCCCAGAAACUAGACUCUCUGACCUCUUGCGGUCGCACUAGUGUGGAAUUCUCGGGUGUCAAGG
# Biological target: TDP-43 (Homo sapiens, UniProt Q13148 1-414)
# Test: RNA Bind-n-Seq with designed 260-mer pool; 25 mM Tris-HCl, 150 mM KCl, 3 mM MgCl2, BSA (printed 500 mg/mL), 20 units/mL SUPERase IN; pH not stated; 500 nM RNA pool, 1 h, 4 C; TDP-43 5, 50, 500 nM; high values mean tight binding
# Details: protein: recombinant; tags: SBP (GST cleaved off with PreScission; pGEX-GST-SBP)
# Method in brief: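 Binding (R) is the ratio of each oligo's mapped-read-normalized abundance in the bound fraction to its abundance in the input. To obtain it, SBP-tagged recombinant TDP-43 (5, 50 or 500 nM) on streptavidin beads was incubated with 500 nM of an in vitro-transcribed 260-nt 3′ UTR oligo pool for 1 h at 4 °C in 25 mM Tris-HCl, 150 mM KCl, 3 mM MgCl2, BSA and SUPERase IN. The RNA retained after washing was released with biotin, then reverse transcribed, amplified by PCR and sequenced.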
# Sequence of TDP-43 (Q13148 whole entry): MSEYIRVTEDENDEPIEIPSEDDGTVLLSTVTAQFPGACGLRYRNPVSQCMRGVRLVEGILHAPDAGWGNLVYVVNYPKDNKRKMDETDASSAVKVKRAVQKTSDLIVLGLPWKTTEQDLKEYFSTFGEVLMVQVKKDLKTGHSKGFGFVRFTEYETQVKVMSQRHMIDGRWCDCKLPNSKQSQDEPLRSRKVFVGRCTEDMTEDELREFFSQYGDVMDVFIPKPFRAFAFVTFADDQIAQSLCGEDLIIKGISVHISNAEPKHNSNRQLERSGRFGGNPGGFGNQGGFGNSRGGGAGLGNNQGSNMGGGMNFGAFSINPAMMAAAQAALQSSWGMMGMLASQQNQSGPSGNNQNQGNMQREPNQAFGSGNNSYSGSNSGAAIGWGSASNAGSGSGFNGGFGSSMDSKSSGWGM
row,Binder,binding signal
1,B1,3.46 R (bound/input frequency ratio)
2,B2,5.09 R (bound/input frequency ratio)
3,B3,6.33 R (bound/input frequency ratio)
4,B4,6.72 R (bound/input frequency ratio)
5,B5,9.68 R (bound/input frequency ratio)
6,B6,4.62 R (bound/input frequency ratio)
7,B7,5.59 R (bound/input frequency ratio)
8,B8,5.83 R (bound/input frequency ratio)
9,B9,5.78 R (bound/input frequency ratio)
10,B10,5.58 R (bound/input frequency ratio)
11,B11,8.8 R (bound/input frequency ratio)
12,B12,14.4 R (bound/input frequency ratio)
13,B13,0.518 R (bound/input frequency ratio)
